Only some compounds are listed: those with a hit (about 7.2% of all), similar ones and a draw of the others.
LASV entry inh: qHTS for Inhibitors of binding or entry into cells for Lassa Virus. Lassa virus pseudotype entry inhibition, cell reporter. Potency, µM (series often up to 37.9 µM), usual class: inhibitors. 300,000 compounds, 1.2% hits. AID 540256, 2011; calls by dose curve; tested in HEK293 cells; also: nearly all actives have a fitted effect of over 50% in size
RE007 growth inh: qHTS Assay for Inhibitors of the HIV-1 protein Vpr; S. pombe RE007 Vpr strain, BacTiter-Glo ATP luminescence, 24 h; Potency, µM (series often up to 92.2 µM), actives largely listed as inhibitors; AID 651644, 2012; 360,000 compounds, 0.21% hits; active = well fitted falling curve with a large enough effect; inconclusive = small, poorly fitted or top-dose-only effect; inactive = no such curve, though single readings can be large or run the other way; also: nearly all actives have a fitted effect of over 50% in size
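Fission yeast strain RE007, carrying one chromosomally integrated HIV-1 vpr copy, was seeded at OD 0.01 in PMG+AL medium with 23 nL pinned compound. After 24 h at 30 °C and 99% humidity, viability was read by BacTiter-Glo luminescence.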
HCV inhibitor: qHTS Assay for Inhibitors of Hepatitis C Virus (HCV) | Huh7.5.1 HCVcc-Cre infection, luciferase reporter, 44 h | Potency, µM (top dose mostly 41.8 µM), hits mostly inhibitors | 340,000 compounds, 3.4% hits
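Reporter virus HCVcc-Cre (~0.5 moi) infects cells exposed to compound; seeding density 1,000 cells/well with 4 h settling beforehand. Luminescence, 15 sec read, taken 44 h post-infection following a 15 min RT substrate incubation.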
FMDV antiviral: High Throughput Screening for Foot and Mouth Disease Virus Antivirals; FMDV antiviral cell-based qHTS; Potency, µM (titrated, usually from 57.9 µM), usual class: inhibitors; 410,000 compounds, 1.2% hits; AID 1159524, 2015; calls by dose curve; tested in HEK293T cells; also: read-out not given here; nearly all actives have a fitted effect of over 45% in size
Sm TGR inh: qHTS Assay for the Inhibitors of Schistosoma Mansoni Peroxiredoxins | Potency, µM (series often up to 114 µM), hits mostly inhibitors | AID 485364, 2010 | purified TGR, DTNB reduction, TNB absorbance 405 nm | 360,000 compounds, 3% hits; also: nearly all actives have a fitted effect of over 60% in size
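TGR 20 nM + NADPH 100 uM (dispensed conc.), cpd preinc 15 min RT; start with NADPH (500 uM addition) then DTNB (15 mM addition). Kinetic TNB absorbance, 405 nm filter. Four-parameter Hill fit across titration.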
MARV entry inh: qHTS for inhibitors of binding or entry into cells for Marburg Virus; 300,000 compounds, 1.8% hits; Marburg virus pseudotyped entry inhibition, cell reporter; Potency, µM (highest dose often 37.8 µM), hits mostly inhibitors; AID 540276, 2011; calls by dose curve; tested in HEK293 cells
A number is an active result; 0 = inactive; ? = inconclusive; - = not tested or not shown. Unless noted, calls follow the shape of the dose curve; as a rule, active = well fitted curve in the direction sought with a large enough effect; inconclusive = small, poorly fitted or top-dose-only effect, or another doubt; inactive = no such curve, though single readings can be large; an effect the other way counts as inactive or inconclusive.

SMILES	LASV entry inh	RE007 growth inh	HCV inhibitor	FMDV antiviral	Sm TGR inh	MARV entry inh
Cc1cccc(C2=NCC(=O)N(CC(=O)NCc3ccco3)c3sc4c(c32)CCCC4)c1	?	0	?	?	17.8µM	0
CCOC(=O)c1c(NC(=O)CN2C(=O)NC(C)(c3ccc(Cl)cc3)C2=O)sc(C(=O)NC)c1C (centres undefined)	?	0	14µM	0	0	?
Cc1nn2c(NCCOCCO)c3c(nc2c1-c1ccccc1)CCCC3	0	0	11µM	0	0	?
Cc1cc(C)c2[nH]c(=O)c(CN(Cc3ccco3)C(=O)C3CCCO3)cc2c1 (centres undefined)	0	0	0	0	25.1µM	0
Cc1ccc(NC(=O)CCS(=O)(=O)c2ccc(Br)s2)c(Br)c1	0	-	-	0	0	0
CC(C)CCNC(=O)CSc1nc2ccccc2nc1Cc1ccccc1	0	-	-	0	0	-
Cc1nnc(SC(C)C(=O)N2CCc3ccccc32)s1 (centres undefined)	0	0	0	0	0	?
O=C(c1ccccc1)N1CCN(C(=O)c2nn3c(C(F)(F)F)cc(-c4ccco4)nc3c2Br)CC1	?	0	?	0	39.8µM	0
Cc1ccc(-n2ncc(C(=O)NCc3ccco3)c2C2CCN(C(=O)OC(C)(C)C)CC2)cc1	?	-	-	0	0	-
CCn1nc(C)c(CNC(=O)c2cc(COc3ccc(F)cc3Cl)on2)c1C	-	0	?	?	0	-
COc1ccc(CN2CCN(C(C)=O)CC2)cc1OC1CCN(C(=O)c2ccc3[nH]c(C)c(C)c3c2)CC1	-	-	-	0	-	-
O=[N+]([O-])c1cccc(-c2cc3cccc[n+]3cc2-c2cccc([N+](=O)[O-])c2)c1	0	0	0	0	0	0
Cc1cccc(CS(=O)(=O)Cc2ccc(C(=O)NC3CCCC3)o2)c1	-	0	0	0	0	-
O=C(CCc1nc(-c2ccc(Cl)cc2)no1)NC1CCCC1	-	0	0	0	0	-
COc1ccc(Cl)cc1NC(=O)c1ccc2c(c1)CCCN2S(C)(=O)=O	0	-	-	0	0	0
COc1ccc2c(C(=O)CCl)c[nH]c2c1	-	0	?	35µM	4.5µM	-
CCOCc1cc(CN2CCN(c3cccc(Cl)c3)CC2)c(O)c2ncccc12	?	-	-	0	0	?
Cc1ccccc1-n1c(SCC(=O)Nc2ccccc2Cl)nc2n[nH]c(C)c2c1=N	-	0	?	0	0	-
COCCN(CCOC)C(=S)Nc1ccccc1	0	0	1.8µM	0	0	0
O=C(Cc1cccs1)N/N=C\c1ccc([N+](=O)[O-])s1	-	0	?	0	?	-
COc1ccc(C(CNC(=O)Cc2ccc(-c3ccccc3)cc2)N(C)C)cc1 (centres undefined)	0	0	?	0	0	11.2µM
CCOc1ccc(S(=O)(=O)NCC(c2ccco2)S(=O)(=O)c2ccc(F)cc2)cc1 (centres undefined)	0	-	-	0	0.316µM	-
Oc1c(CNc2ccccc2)cc(COCc2ccccc2)c2cccnc12	-	-	-	?	2.8µM	-
CC(C)N1CCc2c(sc(NC(=O)c3ccc(S(=O)(=O)N4CCOCC4)cc3)c2C#N)C1	-	0	?	0	45µM	0
NC(=O)CC[C@H](NC(=O)c1ccc(F)cc1)C(=O)N1CCN(Cc2ccc3c(c2)OCO3)CC1	0	0	0	0	-	0
SMILES	LASV entry inh	RE007 growth inh	HCV inhibitor	FMDV antiviral	Sm TGR inh	MARV entry inh
Cn1cccc1C(=O)OCC(=O)Nc1ccc2c(c1)OCCO2	7.1µM	0	0	0	-	6.3µM
C=CCOc1ccccc1CNc1ccc2c(c1)OCCO2	11µM	0	?	18µM	?	?
O=C(NC1CCCCC1)c1ccc(-c2cccc([N+](=O)[O-])c2)o1	-	0	?	0	0	-
CN[C@H]1CCc2cc(OC)c(OC)c(OC)c2-c2ccc(N[C@@H]3CCCCNC3=O)c(=O)cc21	-	-	-	0	-	-
Cc1ccc(S(=O)(=O)CC(N)=O)cc1	0	0	0	-	0	0
Cc1cccc(N2CCN(C(=O)C(C)n3nc(C)n4c(cc5occc54)c3=O)CC2)c1C (centres undefined)	0	0	10µM	?	0	?
Cc1ccc(-n2c(C)cc(C3=NNC(=NC4CC4)SC3)c2C)cc1C	-	0	0	18µM	0	-
COc1ccccc1C1c2[nH]c3ccccc3c2CCN1Cc1cnc(C)s1 (centres undefined)	?	0	0	0	0	0
NC(=O)CSc1nc2scc(-c3ccc(Cl)cc3)c2c(=O)n1Cc1ccccc1	0	0	0	0	0	0
COc1ccccc1Sc1nc(-c2ccccn2)ncc1OC	?	0	?	0	0	?
COc1ccc([C@]23Cc4ccccc4[C@H](O2)C2=C(CC(C)(C)CC2=O)O3)cc1	-	-	-	-	-	0
CN(C(=O)CSc1nnc(-c2ccccc2F)o1)C1CCCCC1	0	-	-	0	0	0
Cc1nc2ccccc2n1CC(O)COc1ccc(C(=O)O)cc1 (centres undefined)	0	-	-	0	0	0
COc1ccc(CNc2nc(NCc3ccc(OC)cc3)n(C(=O)c3ccccc3[N+](=O)[O-])n2)cc1	4.11µM	0	?	0	0	0
O=C1NC(Cc2ccc(O)cc2)c2nc3cc(Cl)ccc3c(=O)n2-c2cc(Cl)ccc21 (centres undefined)	-	0	25µM	?	-	-
CC(C)c1ccc(N2C(=O)NC(=O)/C(=C/C=C/c3ccco3)C2=O)cc1	?	0	?	13µM	?	?
Cc1ccc(OCCNC(=O)c2cccc(S(=O)(=O)N3CCN(C)CC3)c2)cc1	-	0	0	0	0	-
O=C(CC(c1ccco1)S(=O)(=O)c1ccccc1)c1ccc(F)cc1 (centres undefined)	0	0	?	0	1.58µM	0
Cc1cc(C)cc(NC(=O)CSc2ccc(-c3cccs3)nn2)c1	?	0	?	?	0	7.1µM
O=C1C(c2ccc(F)cc2)N(CCc2ccc(Cl)cc2)C(=O)CN1C1CCCCCC1 (centres undefined)	0	-	-	0	0	-
Oc1ccc(Cl)cc1-c1cc(-c2ccccc2)n[nH]1	-	0	10µM	0	0	-
O=C1NC(=O)N(Cc2ccc(F)cc2)C(=O)/C1=C\C=C\c1ccco1	-	0	?	28µM	7.9µM	-
O=C(NCc1cccc(Cl)c1)c1cccc(OC2CCN(C(=O)C3CC3)CC2)c1	?	0	?	16µM	0	?
Cc1[nH]n(C)c(=O)c1C(=O)c1c(-c2ccccc2Cl)noc1C	?	0	0	?	44.7µM	0
COc1cc(CN2CCN(C(=O)CC(C)C)CC2)cc(OC)c1O	0	0	0	-	13µM	0
